This passage reports Potency results from PubChem BioAssay (Tox21).

Several values for one entry are separate records, joined by “and”; a condition that tells them apart may be missing. Identical values can stand only once. Inconclusive results are not listed. Some structures have more than one record in an assay (separate samples or runs), and their calls can disagree. Activity calls are given as the source filed them. Unless noted, calls come from the whole dose curve; as a rule, active = well fitted curve in the direction sought with a large enough effect in the repeat runs; inconclusive = weak or mixed curves; inactive = no such curve, though single readings can be large; an effect the other way counts as inactive or inconclusive.

A short description of test [1]: qHTS assay to identify aromatase inhibitors - cell viability counter screen (AID 743084).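 Note: cells stimulated with testosterone during compound exposure; nearly all actives have a fitted effect of over 55% in size.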 Note: potency is the fitted concentration of half-maximal effect. Background: In qHTS, concentration-response curves come from the screen itself.
The nature of test [2]: qHTS assay to identify small molecule that activate the aryl hydrocarbon receptor (AhR) signaling pathway - cell viability counter screen (AID 743086). Note: nearly all actives have a fitted effect of over 45% in size. Note: potency is the fitted concentration of half-maximal effect. An outline of the steps: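 HepG2-AhR-luc (HG2L7.5c1) cells, 4000/well, treated 24 h at 37 C with compound; viability measured as CellTiter-Fluor fluorescence after 30 min in the same wells as the luciferase read.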
Test [3] addresses Peroxisome proliferator-activated receptor gamma (Homo sapiens) (UniProt P37231). The experiment in a line: qHTS assay to identify small molecule agonists of the peroxisome proliferator-activated receptor gamma (PPARg) signaling pathway (AID 743094; active = well fitted activation curve with a large enough effect in the signal ratio in the repeat runs, not every such curve was filed as active; the % refers to the signal ratio). The method in brief:
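Stably transfected HEK293H cells (GeneBLAzer PPARg UAS-bla) were incubated with test substances for 17 h at 37C after a 5 h pre-incubation; beta-lactamase activity was then detected by FRET substrate fluorescence.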

The target is the same in test [4]. The experiment in a line: qHTS assay to identify small molecule antagonists of the peroxisome proliferator-activated receptor gamma (PPARg) signaling pathway (AID 743191; calls by dose curve; note: nearly all actives have a fitted effect of over 30% in size; note: potency is the fitted concentration of half-maximal effect). An outline of the steps: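 GeneBLAzer PPARg UAS-bla HEK293H cells, 5 h post-plating, exposed to compounds 17 h at 37C. LiveBLAzer B/G FRET substrate added for 1 h at room temperature; beta-lactamase reporter read by fluorescence intensity.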

Test [5] can be described thus: qHTS assay to identify small molecule antagonists of the peroxisome proliferator-activated receptor gamma (PPARg) signaling pathway - cell viability counter screen (AID 743194). Note: nearly all actives have a fitted effect of over 55% in size. Note: potency is the fitted concentration of half-maximal effect. The conditions noted are these: Potency: co-treated with 50 nM rosiglitazone. An outline of the steps:
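Cytotoxicity counter screen in PPARg-bla HEK293H cells, same wells as reporter assay. Compounds plus 50 nM rosiglitazone (final) for 17 h at 37 C, then viability read by CellTiter-Glo luminescence.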

Test [6] can be described thus: qHTS assay for small molecule agonists of the antioxidant response element (ARE) signaling pathway (AID 743202; active = well fitted activation curve with a large enough effect in the signal ratio in the repeat runs, not every such curve was filed as active; the % refers to the signal ratio). The method in brief:
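Agonist mode reporter screen: HepG2 cells with ARE-controlled beta-lactamase are incubated with test compounds for 16 h at 37 C, and beta-lactamase activity is measured as fluorescence of cleaved B/G FRET substrate.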

Test [7] can be described thus: qHTS assay for small molecule agonists of the antioxidant response element (ARE) signaling pathway - cell viability counter screen (AID 743203; calls by dose curve; note: nearly all actives have a fitted effect of over 55% in size; note: potency is the fitted concentration of half-maximal effect). An outline of the steps: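 Cells (ARE-bla HepG2, 2,000/well) receive DMSO-dissolved compounds after a 5 hrs rest. Plates incubate 16 hrs at 37C/5% CO2. CellTiter-Glo luminescence is then recorded after 30 min at room temperature.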

Test [8] can be described thus: qHTS assay for small molecule activators of the heat shock response signaling pathway - cell viability counter screen (AID 743209). Note: nearly all actives have a fitted effect of over 50% in size. Note: potency is the fitted concentration of half-maximal effect. An outline of the steps:
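Quantitative HTS format, Tox21 10K library. HeLa cells carrying an HSE-driven beta-lactamase reporter were treated 5 h at 37 C, then assessed for viability by CellTiter-Glo luminescence.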

The nature of test [9]: qHTS assay for small molecule activators of the heat shock response signaling pathway (AID 743210; active = well fitted activation curve with a large enough effect in the signal ratio in the repeat runs, with a control signal flat, not every such curve was filed as active; the % refers to the signal ratio;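 note: HeLa cells with beta-lactamase reporter driven by heat shock elements; series mostly up to about 63 µM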). An outline of the steps: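 Quantitative high-throughput format using an engineered HeLa line in which heat shock response elements drive beta-lactamase; after 5 h with compound, cells received a B/G FRET substrate and fluorescence was read.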
Test [10] addresses Aryl hydrocarbon receptor (Homo sapiens) (UniProt P35869). The experiment in a line: qHTS assay to identify small molecule that activate the aryl hydrocarbon receptor (AhR) signaling pathway (AID 743085).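 Note: HG2L7.5c1 human HepG2 liver cells with stably integrated DRE-driven firefly reporter; series mostly up to about 70 µM; nearly all actives have a fitted effect of over 15% in size.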 An outline of the steps:
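Measured in HG2L7.5c1 cells: CellTiter-Fluor signal (30 min incubation, 37C) for viability, then luciferase luminescence (30 min, room temperature). Compound contact time was 24 h at 37C, following a 5 h pre-incubation.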

Peroxisome proliferator-activated receptor gamma (Homo sapiens), sequence (P37231 whole entry, looked up): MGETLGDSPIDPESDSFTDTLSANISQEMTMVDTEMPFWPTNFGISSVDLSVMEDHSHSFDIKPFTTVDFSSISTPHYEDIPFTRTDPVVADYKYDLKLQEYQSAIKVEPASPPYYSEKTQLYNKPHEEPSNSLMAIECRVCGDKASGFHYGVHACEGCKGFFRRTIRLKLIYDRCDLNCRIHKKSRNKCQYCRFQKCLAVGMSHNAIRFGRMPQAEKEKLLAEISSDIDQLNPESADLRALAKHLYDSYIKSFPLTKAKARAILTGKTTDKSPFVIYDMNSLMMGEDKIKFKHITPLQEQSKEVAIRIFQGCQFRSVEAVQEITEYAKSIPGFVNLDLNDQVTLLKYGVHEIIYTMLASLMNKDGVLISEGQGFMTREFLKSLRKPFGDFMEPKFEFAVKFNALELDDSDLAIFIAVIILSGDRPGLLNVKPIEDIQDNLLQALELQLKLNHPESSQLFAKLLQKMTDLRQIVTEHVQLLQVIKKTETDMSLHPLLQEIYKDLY
Aryl hydrocarbon receptor (Homo sapiens), sequence (P35869 whole entry, looked up): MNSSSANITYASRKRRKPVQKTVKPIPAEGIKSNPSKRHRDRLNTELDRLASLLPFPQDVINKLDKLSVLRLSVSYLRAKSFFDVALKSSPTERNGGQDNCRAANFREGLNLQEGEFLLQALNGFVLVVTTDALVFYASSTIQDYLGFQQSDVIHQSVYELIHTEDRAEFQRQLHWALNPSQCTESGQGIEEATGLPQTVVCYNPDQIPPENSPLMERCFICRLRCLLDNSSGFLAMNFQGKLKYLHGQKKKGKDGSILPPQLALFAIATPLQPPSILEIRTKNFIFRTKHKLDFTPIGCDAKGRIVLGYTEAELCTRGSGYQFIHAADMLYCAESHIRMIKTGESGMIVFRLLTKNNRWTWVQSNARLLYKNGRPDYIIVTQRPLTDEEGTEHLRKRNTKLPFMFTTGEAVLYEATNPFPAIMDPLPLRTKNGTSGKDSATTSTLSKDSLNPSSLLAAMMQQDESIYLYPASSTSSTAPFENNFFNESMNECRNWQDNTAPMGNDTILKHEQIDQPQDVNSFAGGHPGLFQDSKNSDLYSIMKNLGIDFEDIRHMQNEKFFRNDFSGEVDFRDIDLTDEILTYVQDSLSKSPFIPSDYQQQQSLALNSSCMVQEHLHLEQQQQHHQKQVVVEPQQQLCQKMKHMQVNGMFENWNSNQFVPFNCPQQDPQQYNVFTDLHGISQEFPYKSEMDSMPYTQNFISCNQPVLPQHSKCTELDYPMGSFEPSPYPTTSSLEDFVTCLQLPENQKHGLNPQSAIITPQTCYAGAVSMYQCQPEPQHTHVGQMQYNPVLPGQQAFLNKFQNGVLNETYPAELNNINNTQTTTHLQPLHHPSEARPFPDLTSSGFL

In the case of `COc1ccc2c(c1OC)C(=O)O[C@H]2[C@@H]1c2cc3c(cc2CCN1C)OCO3`, the Potency result in test [1], in test [2], in test [3], in [4], in [5] and in test [6] was “inactive” each time. Further, the Potency entry in test [7] and in [8] was “inactive” throughout.

In the case of `c1ccc2c(c1)-c1cccc3cccc-2c13`, the Potency entry in test [1], in [2], in test [5], in test [6], in test [7] and in [8] was “inactive” in each case. Besides, the Potency entry in test [9] was “inactive”.

On to `O=[N+]([O-])/C=C/c1ccccc1`, for which the Potency is 31.1 µM (active) and 54.5 µM (active) in test [1]; 31.4 µM (active) and 24.5 µM (active) in [5]; 22 µM (active) and 15.4 µM (active) in test [7]. Further, the Potency result in test [2] and in test [8] was “inactive” in each case.

Turning to `CCC(=O)O[C@@H]1C=C2CCC3C(CCC4(C)C3CC[C@@H]4OC(=O)CC)C2CC1` (stereo not given in full), the Potency result in test [4], in test [5], in [6], in test [7], in test [8] and in test [9] was “inactive” in each case.

Consider `O=C(O)c1ccc(=O)[nH]c1`, for which the Potency entry in [6], in test [7], in test [8] and in [9] was “inactive” throughout.

Consider `CCC1CCC(=O)O1` (stereo not given), for which the Potency result in [2], in [6], in test [7] and in test [8] was “inactive” each time.

Regarding `CCOC(=O)c1cn2nc(OP(=S)(OCC)OCC)cc2nc1C`, the Potency entry in [1], in [2], in test [5], in test [7] and in test [8] was “inactive” in each case.

Consider `CC(Cc1ccccc1)NCc1ccccc1Cl` (stereo not given), for which the Potency result in test [1], in test [2], in test [3], in test [4], in test [5] and in test [7] was “inactive” throughout. Further, the Potency result in test [8] and in [9] was “inactive” throughout.

For `CC(CC(C(N)=O)(c1ccccc1)c1ccccc1)N(C)C` (stereo not given), the Potency entry in test [4], in [5], in test [7], in test [8] and in [9] was “inactive” in each case.

For the compound `O=C(O)C(F)(F)C(F)(F)C(F)(F)C(F)(F)C(F)(F)F`, the Potency entry in test [10], in [3], in test [5], in [6], in test [7] and in test [8] was “inactive” throughout. Besides, the Potency result in test [9] was “inactive”.

For `O=C(O)CCCOc1ccc(Cl)cc1Cl`, the Potency result in test [2], in test [5], in [6], in test [8] and in [9] was “inactive” each time. The Potency result in test [7] is “inactive and 27.8 µM (active)”.

Take `CC(C)(C)CC(C)(C)c1ccc(O)cc1`: the Potency result in test [1] was “inactive and 30.6 µM (active)”; in test [7], 30.6 µM (active) and inactive; in test [8] it was 54.9 µM (active) and 29.8 µM (active). Also, in [5], the Potency entry was “inactive”.

For `COc1cc(CC#N)cc(OC)c1OC`, the Potency result in test [5], in test [6], in test [7], in test [8] and in [9] was “inactive” each time.

As to `Cc1nc2ccccc2c(=O)n1-c1ccccc1Cl`, the Potency entry in [10], in test [3], in test [4], in [5], in [7] and in [8] was “inactive” throughout. For the same compound, the Potency result in test [9] is “inactive”. Further, the Potency in [2] was 47.5 µM (active).

Take `CNC(=O)Oc1cccc(N=CN(C)C)c1`: the Potency entry in test [1], in test [2], in test [3], in test [5], in test [7] and in test [8] was “inactive” each time.

Consider `COc1ccccc1N1CCNCC1`, for which the Potency result in test [1], in test [2], in test [3], in [4], in test [5] and in [6] was “inactive” each time. Further, the Potency result in [7], in test [8] and in [9] was “inactive” in each case.

For `CC(C)(C)NCC(O)c1cc(Cl)c(N)c(C(F)(F)F)c1` (stereo not given), the Potency entry in test [10], in test [3], in test [4], in test [5], in [6] and in [7] was “inactive” throughout. Moreover, in test [8], the Potency result is “inactive”.

Consider `CCCCCCCCP(=O)(O)O`, for which the Potency result in [1], in test [2], in test [5], in [7] and in test [8] was “inactive” each time.

`CN1C(=O)CN=C(c2ccccc2)c2cc([N+](=O)[O-])ccc21`: the Potency entry in [10], in [2], in test [3], in [4], in test [5] and in [6] was “inactive” in each case. Further, the Potency result in test [7], in [8] and in test [9] was “inactive” each time.

For `C#CC(O)(C=CCl)CC` (stereo not given), the Potency result in test [4], in test [5], in [6], in test [7], in test [8] and in [9] was “inactive” in each case.

Regarding `CCCN(CCOc1c(Cl)cc(Cl)cc1Cl)C(=O)n1ccnc1`, the Potency entry in [1], in [2], in test [3], in test [5], in test [8] and in test [9] was “inactive” in each case.

As to `C[C@@H]1C[C@@H]([C@H](O)CC2CC(=O)NC(=O)C2)C(=O)[C@@H](C)C1`, the Potency result in test [3], in [5], in test [7] and in test [8] was “inactive” throughout.

Regarding `Cc1nnc(-c2ccccc2)c(=O)n1N`, the Potency entry in [1], in test [2], in test [3], in test [5], in test [6] and in [7] was “inactive” throughout. Further, the Potency result in test [8] and in test [9] was “inactive” in each case.

As to `CCCCCCCCCCCCCCCl`, the Potency entry in test [1], in test [2], in [3], in [5], in test [6] and in [7] was “inactive” each time. Moreover, the Potency result in test [8] and in [9] was “inactive” each time.

On to `C=C(Cl)Cl`, for which the Potency result in test [1], in test [2], in test [3], in [5], in [6] and in [7] was “inactive” throughout. In addition, the Potency result in test [8] and in test [9] was “inactive” in each case.

As for `COc1ccc(C(=O)c2c(C)n(CCN3CCOCC3)c3ccccc23)cc1`, the Potency result in test [1], in test [2], in test [3], in test [5], in test [6] and in test [7] was “inactive” in each case. Also, the Potency entry in test [8] and in test [9] was “inactive” throughout.

Turning to `CN1C[C@H](C(=O)N[C@]2(C)O[C@@]3(O)[C@@H]4CCCN4C(=O)[C@H](Cc4ccccc4)N3C2=O)C=C2c3cccc4[nH]cc(c34)C[C@H]21`, the Potency result in [1], in [3], in [5], in [7] and in test [8] was “inactive” in each case. In addition, the Potency in test [2] is 21.8 µM (active) and inactive; in [4] it was 43.8 µM (active) and inactive.

Take `CC(=O)OC(c1ccccc1)C(Cl)(Cl)Cl` (stereo not given): the Potency result in test [1], in test [2], in [3], in test [5], in test [6] and in [7] was “inactive” throughout. Also, the Potency entry in test [8] is “inactive”.

Take `O=S(=O)(Cl)Cl`: the Potency entry in test [10], in test [2], in test [3], in test [4], in [5] and in test [6] was “inactive” throughout. In addition, the Potency entry in test [7] and in test [8] was “inactive” in each case.

Turning to `CCC(C)Cl` (stereo not given), the Potency entry in test [1], in test [2], in test [3], in test [4], in test [5] and in test [6] was “inactive” in each case. In addition, the Potency result in test [7] and in test [8] was “inactive” in each case.

Turning to `CC[N+]1(CCOC(=O)C(O)(c2ccccc2)c2ccccc2)CCCCC1`, the Potency entry in [1], in [2], in test [3], in test [4], in [5] and in test [7] was “inactive” each time. In addition, the Potency result in test [8] was “inactive”.

With `CCOC(C(=O)OCCN(C)C)(c1ccccc1)c1ccccc1`, the Potency entry in test [4], in [5], in [6], in test [7], in test [8] and in test [9] was “inactive” in each case.

Turning to `FC(Cl)(Cl)C(F)(Cl)Cl`, the Potency entry in test [1], in test [2], in test [5], in test [6], in test [7] and in test [9] was “inactive” throughout.

Regarding `Nc1ccccc1C(=O)OCC(O)CO` (stereo not given), the Potency entry in test [5], in test [6], in test [7], in test [8] and in test [9] was “inactive” throughout.

For `CCCN(CCC)C(=O)Cc1c(-c2ccc(Cl)cc2)nc2ccc(Cl)cn12`, the Potency entry in [1], in test [2], in test [3], in [5], in [7] and in [8] was “inactive” throughout.

With `C=CCc1ccc(OC(=O)Cc2ccccc2)c(OC)c1`, the Potency entry in test [1], in test [2], in [3], in [5], in [6] and in [7] was “inactive” in each case. Besides, the Potency entry in test [8] and in test [9] was “inactive” throughout.

As for `O=C(N/N=C/c1ccc([N+](=O)[O-])o1)c1cc([N+](=O)[O-])cc([N+](=O)[O-])c1O`, the Potency in test [2] is 29.8 µM (active). The Potency entry in test [3], in [4], in [5], in test [7], in test [8] and in [9] was “inactive” each time.

For the compound `CC(C)(C)OOC(C)(C)CCC(C)(C)OOC(C)(C)C`, the Potency result in test [2], in test [5], in test [6], in test [7], in [8] and in test [9] was “inactive” in each case.

Consider `NP(N)(=O)NC(=O)c1ccc(F)cc1`, for which the Potency entry in test [1], in test [2], in test [3], in test [5], in test [6] and in [7] was “inactive” throughout. The Potency result in test [8] and in [9] was “inactive” throughout.
